Screens from PubChem BioAssay.
In the library only some 5.7% were active in any assay of this set; here they are far more common.
DAX1 inh-1: NR0B1 (DAX1) inhibition | P51843 | HEK293 Gal4-DAX1 luciferase reporter, luminescence | inhibition, % at 6.75 µM | 340,000 tested, 0.99% active | AID 504766;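 active = inhibition above the mean over all tested compounds plus 3 SD, cut at about 4.2% in these data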;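 note: inhibition shows as a rise in luminescence from relieved DAX1 repression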
hgDAF-12 ag: agonists of H. glycines DAF-12 nuclear receptor; HEK293 GAL4-hgDAF12 UAS-luciferase reporter, agonist luminescence; normalized to butyrate control; activation, % at 6.8 µM; AID 687014; 370,000 tested, 1.8% active;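 active = activation above a cutoff set at the mean of all screened compounds plus 3 SD, cut at about 10% in these data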
ssDAF12 agonist: activators of S. stercoralis DAF-12 nuclear receptor. 370,000 tested, 1% active. HEK293 ssDAF-12/GRIP1 lit1-tk-luc reporter, luminescence; % of 3 µM dafachronic acid response. AID 652126. activation, % at 6.8 µM;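 active = activation above the mean over all tested compounds plus 3 SD, cut at about 0.9% in these data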
hcDAF12 agonist: activates DAF-12 receptor from parasite H. contortus | 370,000 tested, 1.4% active | activation, % at 6.8 µM | HEK293 hcDAF-12 lit1-tk-luc reporter, luminescence; 0% DMSO, 100% Δ7-dafachronic acid;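 active = activation above the mean of all tested compounds plus 3 SD, cut at about 5.5% in these data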
DAX1 inh-2: blocks DAX1 repression of SF-1 activated StAR promoter. HEK293T StAR-luciferase reporter, SF-1/DAX-1 repression relief. inhibition, % at 6.8 µM. 370,000 tested, 1.1% active. AID 652010;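 active = inhibition above the mean over all tested compounds plus 3 SD, cut at about 3.6% in these data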;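 note: higher inhibition means more luminescence from relief of DAX-1 repression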
AHR act: human AHR activation; activation, % at 5 µM; 320,000 tested, 2.5% active; AHR-responsive luciferase reporter cells, luminescence; in the data active = activation above about 47%
Each line names hits and unclear results; the compound was inactive in the other large screens.

CN(Cc1ccco1)S(=O)(=O)c1ccc2c(c1)CCN2C(=O)CC(C)(C)C	none (no result: DAX1 inh-1, AHR act)
COC(=O)NN=C1CCC(c2ccccc2)CC1 (stereo not drawn)	none (no result: AHR act)
CC1CC(c2ccccc2)=Nc2ccccc2N1 (stereo not drawn)	hcDAF12 agonist 5.7
CCN(CC)c1ccc(NC2CC(=O)N(CCc3ccc(OC)cc3)C2=O)cc1 (stereo not drawn)	none
CCc1noc(N)c1C(=O)Nc1ccc(Cl)cc1	AHR act 76
O=C(NCc1ccccc1Cl)C(=O)NCC(c1ccco1)N1CCOCC1 (stereo not drawn)	none
COc1ccc(NC(=O)c2ccc3c(c2)NC(=O)CS3)cc1	DAX1 inh-2 4.4
O=C(CN1CCN(Cc2ccc3c(c2)OCO3)CC1)Nc1ccc(F)cc1	DAX1 inh-1 4.8
Nc1nnc(Cc2c[nH]c3ccccc23)s1	hcDAF12 agonist 5.7
COc1ccc(-c2csc(Nc3ccccn3)n2)cc1OC	DAX1 inh-1 4.8, ssDAF12 agonist 0.9
CSc1ccc(/C=C/c2cc(=O)c3ccccc3[nH]2)cc1	AHR act 56
c1ccc2[nH]c(SCC3CCCCO3)nc2c1 (stereo not drawn)	hgDAF-12 ag 11.2
COC(=O)C1=C(C)N(CC(C)C)C(=S)NC1c1cccc(F)c1 (stereo not drawn)	ssDAF12 agonist 1.0 (no result: DAX1 inh-1, AHR act)
Cc1ccccc1Cn1c(-c2ccc(=O)[nH]c2)nc2ccccc21	none
CC(C)c1ccc(NC2CCCN(C(=O)CCn3cnnn3)C2)cc1 (stereo not drawn)	none
Cc1ccc2oc(-c3cccc(NC(=O)c4ccccn4)c3)nc2c1	none
COc1ccc(-c2cn[nH]c2-c2ccc(OCc3ccc([N+](=O)[O-])cc3)cc2O)cc1	AHR act 51.1
O=C(NCCN1CCOCC1)c1cccc(S(=O)(=O)Nc2ccc(Br)cc2)c1	none
Cc1nc2nc(SCC(=O)C(C)(C)C)[nH]c2cc1Br	AHR act 47
COC(=O)c1ccc(NC(=O)[C@H](C)NC(N)=O)cc1	none
CCOC(=O)CNC(=O)N(C)[C@H]1C[C@H]2c3[nH]c4c(-c5ccccc5)cccc4c3CCN2C(=O)[C@H]1[C@H](C)O	none (no result: DAX1 inh-1, AHR act)
CCc1c(C)sc(NC(=S)N2CCN(CC)CC2)c1C(=O)OC	DAX1 inh-1 5.2
Cc1cc(C)c(O)c(-c2cc(C(=O)Nc3cccnc3)[nH]n2)c1	none
Cc1c(-c2ccccc2)[nH]n2c(=O)c3c(nc12)CCCC3	hgDAF-12 ag 11
CCCc1nc([N+](=O)[O-])c(S(=O)(=O)c2ccccc2)n1CC(C)C	hgDAF-12 ag 10
COc1ccc(-c2ccc(C(=O)Nc3ccc4c(c3)OCO4)c3occc23)c(C)c1	hgDAF-12 ag 13 (no result: DAX1 inh-1, AHR act)
Cc1cc(NC(=O)CSCC(=O)N(C)Cc2cccc(Cl)c2)no1	none
COC(C(=O)Nc1ccc(Br)cc1F)c1ccccc1 (stereo not drawn)	none
c1ccc(-c2noc(-c3ccncc3)n2)nc1	DAX1 inh-2 3.8
C[C@@H]1CN([C@@H](C)CO)C(=O)c2ccccc2-c2ccccc2CO[C@@H]1CN(C)Cc1ccc(Cl)c(Cl)c1	none (no result: DAX1 inh-1, AHR act)
CC(=O)Oc1ccc2c(c1)C(=O)c1ccccc1CO2	none
CCOC(=O)c1[nH]c(C)c(C(=O)OCC(=O)NC(C)c2ccc(F)cc2)c1C (stereo not drawn)	none
CCOC(=O)CC(=O)Nc1nnc(C(C)C)s1	DAX1 inh-1 5.3
CC(=O)Nc1ccc(S(=O)(=O)N2CCN(c3ncccn3)CC2)cc1	DAX1 inh-1 6.0
Cc1onc(-c2ccccc2)c1C(=O)NC(=S)NNC(=O)c1cc(-c2ccc(F)cc2)n[nH]1	none
COc1ccc(Cl)cc1Nc1nc(-c2sc(NC(=O)CC(C)C)nc2C)cs1	none
CCCn1c2ccccc2c2nnc(SCC(=O)OC)nc21	none
CCOC(=O)C1=C(C)Nc2nc3ccccc3n2C1c1ccccc1 (stereo not drawn)	DAX1 inh-1 5.4
Cc1cc2nc(-c3ccc(=O)[nH]c3)n(Cc3ccccc3)c2cc1C	AHR act 78.8
CC[C@]12c3[nH]c4ccc(Cl)cc4c3CCN1C(=O)[C@@H](CC(=O)NC/C=C(\C)CCC=C(C)C)C[C@@H]2C(=O)N1CCN(C(=O)c2ccco2)CC1	ssDAF12 agonist 2.1 (no result: AHR act)
COc1ccc(C(CNC(=O)Nc2ccc(Cl)cc2)N2CCN(C)CC2)cc1 (stereo not drawn)	none
Cc1ccc(-c2[nH]n3c(=O)c4c(nc3c2C)CCCC4)cc1	none
Clc1ccc(OCCn2ccnc2)c(Cl)c1	DAX1 inh-1 8.9
CCOC(=O)c1ccc2c(c1)nc(COc1ccc3ccccc3c1)n2CC	none
CCCCNc1c(-c2ccc(SC(C)CC)cc2)nc2cnccn12 (stereo not drawn)	AHR act 48 (no result: hgDAF-12 ag, ssDAF12 agonist, hcDAF12 agonist, DAX1 inh-2)
CCSC1=N/C(=C\C=C2/Oc3ccccc3N2CC)C(=O)S1	AHR act 75
CCCCNC(=O)C[C@H]1C[C@@]2(C(=O)OC)C(=C[C@H](C(C)C)O[C@@H]2C2CC2)N(CCC2=CCCCC2)C1=O	none (no result: DAX1 inh-1, AHR act)
O=C(CNC(=O)c1ccc(Cl)cc1)OCC(=O)c1ccccc1	none
Oc1ccc(-c2csc(Nc3ncccn3)n2)c(O)c1	hgDAF-12 ag 25
O=S(=O)(c1ccc(F)cc1)N1CCN(CC2CC3C=CC2C3)CC1 (stereo not drawn)	hcDAF12 agonist 6.5
CCOC(=O)C1CSCCS(=O)(=O)N1Cc1ccc(F)cc1F (stereo not drawn)	none (no result: DAX1 inh-1, AHR act)
COc1ccc(C#Cc2c(-c3ccsc3)oc3ccc(N4CCOCC4)cc23)cc1	AHR act 70
Cn1nnnc1SCC(=O)Nc1ccccc1N1CCOCC1	none
COC(=O)[C@]12C[C@H](CC(=O)NCC3CCCCC3)C(=O)N(Cc3ccccc3)C1=C[C@H](C(C)(C)C)O[C@@H]2C	none (no result: DAX1 inh-1, AHR act)
Nc1cccnc1Sc1cc(Cl)c(Cl)cc1Cl	AHR act 59
COc1cccc(/C=N/n2c(SC)nnc2-c2ccccc2)c1O	DAX1 inh-1 4.6
CCn1cc([N+](=O)[O-])c(C(=O)Nc2ccc3c(c2)OCCO3)n1	none
O=C(NCCCCc1ccccc1)Nc1ccc(F)cc1	none
Cc1[nH]c2ccc(F)cc2c1CCN1C(=O)OC(C)(C)C1(C)O (stereo not drawn)	DAX1 inh-1 7.3
COc1ccc(/C=C/c2nc(N)nc(-c3ccccc3O)n2)cc1OC	none
COC(=O)C1C(=O)c2c([nH]c(C(=O)OCC3CCCO3)c2C)CC1C (stereo not drawn)	DAX1 inh-1 5.8
c1ccc(-c2noc(C34CC5CC(CC(C5)C3)C4)n2)nc1	ssDAF12 agonist 0.9, hcDAF12 agonist 6.3
O=C(Nc1cc(S(=O)(=O)N2CCOCC2)ccc1N1CCOCC1)c1cn2ccccc2n1	none
COc1ccc(OCC(=O)Nc2ccc(N3CCN(Cc4ccccc4F)CC3)cc2)cc1	none
Cc1cccc(/C=C/c2ccccc2)n1	hgDAF-12 ag 11 (no result: DAX1 inh-1, AHR act)
Cc1ccccc1-c1ccc(/C=C2/SC(N3CCOCC3)=NC2=O)o1	DAX1 inh-1 5.4
Cc1cc(=O)nc2c3ccccc3n(CC(=O)NC(C)c3ccc4c(c3)OCCO4)n12 (stereo not drawn)	hcDAF12 agonist 6.0
CSc1ccccc1NC(=O)CSc1nncs1	none
